# Pf Dd2 inh – qHTS Primary assay for Inhibitors of Plasmodium falciparum Dd2 growth in vitro; AID 1347417, 2020; P. falciparum Dd2 growth, SYBR Green, 72 h; 120,000 compounds, 4.3% hits; Potency, µM (doses to about 28.9 µM), usual class: inhibitors; active = well fitted inhibition curve with a large enough effect; note: nearly all actives have a fitted effect of over 65% in size
#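 Infected erythrocytes (Dd2, 0.3% parasitemia, 2.5% hematocrit final) are added to compound in RPMI-1640/Albumax II medium, grown 72 h at 37C in low oxygen, then lysed with saponin/Triton-X containing SYBR Green and read by fluorescence.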
# Numbers stand for hits; - = inactive; [ ] = remark or other dose. The sample as a whole holds a higher share of hits than the screen did.
SMILES,Pf Dd2 inh
CCC(=O)N1CCN(c2nc3c(s2)CC(C(=O)NCc2ccccc2)CC3)CC1 (stereo not given),7.9µM
c1ccc(-c2ccc(CN3CCOC[C@H](Oc4cnccn4)C3)cc2)cc1,5.6µM
CCc1ccc(C(=O)N2CCC3(CC2)N=C(c2ccc(C)cc2)NO3)cc1,-
COCC[C@]1(O)CCN(C(=O)CSc2ccccc2)C[C@H]1C,-
COC(=O)c1ccc(N2C[C@H]3OC(=O)N(CCc4ccc(OC)cc4)[C@H]3C2)nc1,-
COc1ccc(C(=O)N2CCC3(CC2)NC(=O)N(Cc2ccc(Cl)cc2)C3=O)cc1,-
CCOc1ccccc1C(=O)N1CCC[C@H]1c1nc(-c2ccc(OC)cc2)no1,-
Cc1cccc(CN2CCCC(O)(CN3CCOCC3)C2=O)c1 (stereo not given),-
COc1ccc(C(=O)N2CCc3nc(C4CC4)nc(-c4ccc(Cl)cc4)c3CC2)cc1,10µM
COCCOc1cc(C)c2c(c1C)C[C@H](C(C)C(=O)N1CCCCC1)CC2 (stereo not given in full),-
Clc1ccc(-c2cnc([C@@H]3COCCN3C3CCOCC3)[nH]2)cc1,-
Cc1cccn2c(Nc3ccccc3)c(-c3ccc(N4CCOCC4)cc3)nc12,-
Cc1ccc(C)c(OCC(=O)c2ccc3c(c2)N(C(C)C(=O)N2CCCC2)C(=O)CO3)c1 (stereo not given),-
COc1ccccc1CC(=O)N1CCCc2ncc(C(=O)Nc3ccc(OC)c(OC)c3)cc21,-
CCOC(=O)c1c(NC(=O)CSc2cn(CCNC(=O)c3ccccc3F)c3ccccc23)sc2c1CCCC2,-
COCCc1noc(-c2ccccc2OC2CN(C(=O)c3cnccn3)C2)n1,-
Cc1nc2ccccc2n1Cc1cn([C@@H]2CN[C@H](C(=O)O)C2)nn1,-
COc1ccccc1OCC(=O)c1ccc2c(c1)N(CCCC(=O)N1CCOCC1)C(=O)CO2,-
CC(C)C(=O)Nc1ccc(C2(C(=O)N(C)C)CCC2)cc1,-
O=C(O)C1(Oc2ccc3ncccc3c2)CCN(Cc2ncc[nH]2)CC1,-
COc1cccc(C(=O)N2CCCCCC2c2nc(C)no2)c1 (stereo not given),-
O=C(NCc1nnc2cc(-c3nc(C4CC4)no3)ccn12)c1c(F)cccc1F,-
CCOC(=O)c1sc(N2C(=O)c3oc4cc(C)c(C)cc4c(=O)c3C2c2cccc(O)c2)nc1C (stereo not given),-
CCOc1cc(-c2nnc(SCC(=O)NCc3ccc(C)cc3)nc2-c2ccc(OC)c(OCC)c2)ccc1OC,-
COc1ccc(-c2noc(CC3CCN(C(=O)CCc4cccc(OC)c4)CC3)n2)cc1,-
SMILES,Pf Dd2 inh
c1ccc(-c2nnc3ccc(NCc4cccs4)nn23)nc1,-
Cc1ccc(NC(=O)CN2C(=O)COc3ccc(S(=O)(=O)N4CCCCC4)cc32)cc1Cl,-
Cn1cc(-c2cnc3[nH]cc(CC(=O)NCc4ccncc4)c3c2)cn1,4µM
CCC(C)NC(=O)C1COC2(CCN(C(=O)c3cccc(C)c3)CC2)N1C(=O)c1ccc(OC)cc1 (stereo not given),-
CCC(c1cccs1)N1C(=O)[C@H]2CN(S(=O)(=O)c3cc(F)ccc3F)C[C@H]2C1=O (stereo not given in full),-
CCCCN(Cc1ccccc1)Cc1cn[nH]c1-c1ccc(OC)cc1OC,12.6µM
Cc1cc(C)c(NC(=O)C(C)n2c(=O)cc(-c3ccccc3)c3c(C)nn(C)c32)c(C)c1 (stereo not given),-
Cc1nn2c(c1-c1ccccc1Oc1ccccc1)N(C(=O)Cc1ccc(O)cc1)CCC2,8.9µM
OCC#Cc1ccc(CN2CCC3(CCNCC3)C2)cc1,-
CC(=O)N1CCN(Cc2nc3c(n2Cc2ccccc2)C(=O)N(Cc2ccccc2C#N)CCN3)CC1,-
CC(C)n1cnnc1-c1nn(C)c2c1CN(C(=O)Cc1c[nH]c3ccccc13)CC2,8.91µM
CCOC(=O)N1CCc2c(sc(NCc3sccc3C)c2C(=O)Nc2cc(Cl)ccc2OC)C1,-
COc1cc(OC)cc(OCc2nc3c(n2Cc2ccccc2)C(=O)N(Cc2cccc(Cl)c2)CCN3)c1,7.94µM
O=C1CCN(S(=O)(=O)c2ccccc2)CCCC(C(=O)NCc2ccc(F)cc2)CCN1 (stereo not given),-
O=C1CC(c2ccccc2)N(C(=O)CNC(=O)c2[nH]nc3c2COc2ccccc2-3)CCCCCN1 (stereo not given),2.5µM
COc1ccc(C2(C(=O)N3CCCC(Cc4nc(C5CCOCC5)no4)C3)CC2)cc1 (stereo not given),-
Cc1nc2n(c1C(=O)NCCc1ccccc1)CCC(Nc1cccnc1)C2 (stereo not given),-
CC(C)CN1C(=O)c2cccn2CC1C(=O)NC1CCCC1 (stereo not given),-
COc1ccc2nc(C[C@@H]3C[C@@H](C(C)C)[C@H](CNCc4ccccc4OC)C=C3C)[nH]c2c1,1.26µM
N#Cc1ccccc1S(=O)(=O)N[C@H]1CO[C@H]2[C@@H]1OC[C@H]2OC(=O)Nc1ccc(Oc2ccccc2)cc1,-
COc1cccc(-c2nc(-c3nnn4c3COC(c3ccc(C)cc3)C4)no2)c1OC (stereo not given),-
O=C1c2cnc(-c3ccoc3)nc2OCCN1Cc1ccc(F)cc1F,-
COc1ccc(OC)c(CNC(=O)COc2ccc(NC(C)=O)cn2)c1,-
Cn1ncc(N2CCCC(CC(=O)Nc3ccc(F)cc3F)C2)cc1=O (stereo not given),-
COCCN1C(=O)[C@@H]2C[C@@H](CN2C(=O)CC(C)(C)C)Oc2ccccc21,-
SMILES,Pf Dd2 inh
CC(C)c1nnc(C2CN(C(=O)c3ccc(F)cc3)CC23CCOCC3)o1 (stereo not given),-
COc1ccc(C(=O)N2CCC3(CC2)C(=O)Nc2ccccc23)cc1,-
CCOc1cccc(CC(=O)N2CCc3c([nH]c4ccccc34)C2c2ccc(SC)cc2)c1OCC (stereo not given),7.9µM
COCC(=O)N1CCC2(CC1)CN(Cc1cnc(C(C)C)nc1)CCN2C,-
O=C(c1ccco1)c1cn(CCOc2ccc(F)cc2)c2ccccc12,1.3µM
O=C(c1cc(Br)cn2ccnc12)N1CCOCC1,-
O=C(NCc1ccccc1)c1ccc(-c2cccc3c2CCNC3)o1,11µM
COCCn1cnnc1CN(C)c1cc(C2CC(O)C2)ncn1 (stereo not given),-
O=C(c1ccccc1)N1CCN2C(=O)N(Cc3ccc(F)cc3)C[C@H]2C1,-
O=C(Nc1ccc2ncnc(N3CCCCC3)c2c1)c1ccc(F)c(F)c1,-
COCCN1C(=O)CC[C@]2(C(=O)NC3CCCCCC3)CCCC[C@@H]12,-
Cc1ccc(N2C(=O)CSC23C(=O)N(Cc2ccccc2F)c2ccccc23)cc1F (stereo not given),-
COc1ccc(NC(=O)Cn2c(-c3ccc(F)cc3)nc(C)c(CCO)c2=O)cc1Cl,-
O=C(C1CCCC1)N1CCn2c(nn(-c3ccncc3)c2=O)C1,-
CC(CCc1ccccc1)NC(=O)c1ccc(Cn2ccn3nc4c(c3c2=O)CCCC4)cc1 (stereo not given),8.91µM
COc1ncc(-c2nc(-c3c(C)noc3C)cc3c2cc(C)n3CCN(C)C)cn1,14µM
N#Cc1c(-c2ccccc2)cc(-c2ccccc2)nc1SCC(=O)Nc1ccc(Cl)cc1,-
COCCn1ncc(N2CCCC(CC(=O)NCCN3CCOCC3)C2)cc1=O (stereo not given),-
COc1ccc2[nH]c3c(c2c1)CCN(C)C31CCN(C(=O)C2CCC2)CC1,-
CC(C)c1ccc(NS(=O)(=O)c2ccc3[nH]c(=O)ccc3c2)cc1,-

# Bioassay records: PubChem BioAssay, National Center for Advancing Translational Sciences (NCATS)
